{
  "source": "PubChem BioAssay (EPA / NIEHS)",
  "key": {"[1]": {"biological_target": "human Caspase 2 (CASP2), CASP2 (gene 835) (UniProt P42575)", "sequence (P42575 whole entry, looked up)": "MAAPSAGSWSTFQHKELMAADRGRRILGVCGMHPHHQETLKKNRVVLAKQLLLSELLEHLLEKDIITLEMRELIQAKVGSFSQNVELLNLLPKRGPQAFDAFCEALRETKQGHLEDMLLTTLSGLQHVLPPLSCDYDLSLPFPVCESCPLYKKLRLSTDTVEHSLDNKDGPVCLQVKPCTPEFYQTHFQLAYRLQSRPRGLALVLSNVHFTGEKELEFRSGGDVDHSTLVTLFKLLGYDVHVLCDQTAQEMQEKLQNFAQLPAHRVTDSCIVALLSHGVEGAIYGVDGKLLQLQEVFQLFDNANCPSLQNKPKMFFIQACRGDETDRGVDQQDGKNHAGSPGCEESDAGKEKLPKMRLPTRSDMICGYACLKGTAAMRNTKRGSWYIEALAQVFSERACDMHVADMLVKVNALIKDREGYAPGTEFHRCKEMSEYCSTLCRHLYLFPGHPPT", "assay": "NVS_ENZ_hCASP2: NovaScreen (NVS) Enzymatic Assay for human Caspase 2 (CASP2) (AID 2283135)", "how_it_was_run": "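Single-point duplicate testing at 25 uM preceded concentration series topping at 50 uM. Activity of the recombinant E. coli-derived protease was followed by fluorescent substrate cleavage 1 h post-dosing, relative to DMSO.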"}, "[2]": {"biological_target": "human AKT serine/threonine Kinase 1 (AKT1), AKT1 (gene 207) (UniProt P31749)", "sequence (P31749 whole entry, looked up)": "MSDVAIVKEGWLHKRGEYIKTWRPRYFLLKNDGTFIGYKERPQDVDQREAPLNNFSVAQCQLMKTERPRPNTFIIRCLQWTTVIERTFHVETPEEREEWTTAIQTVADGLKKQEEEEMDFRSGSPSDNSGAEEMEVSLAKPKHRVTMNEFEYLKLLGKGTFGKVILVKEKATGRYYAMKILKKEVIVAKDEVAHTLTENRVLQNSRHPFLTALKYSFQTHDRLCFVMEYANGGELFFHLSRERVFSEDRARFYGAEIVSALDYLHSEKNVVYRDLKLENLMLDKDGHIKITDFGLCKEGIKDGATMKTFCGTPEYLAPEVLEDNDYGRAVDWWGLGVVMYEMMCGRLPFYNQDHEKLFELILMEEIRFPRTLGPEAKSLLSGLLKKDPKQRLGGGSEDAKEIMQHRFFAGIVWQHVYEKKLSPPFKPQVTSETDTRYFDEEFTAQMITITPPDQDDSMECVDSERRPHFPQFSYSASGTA", "assay": "NVS_ENZ_hAKT1: NovaScreen (NVS) Enzymatic Assay for human AKT serine/threonine Kinase 1 (AKT1) (AID 2283138)", "how_it_was_run": "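Fluorescence and mobility-shift readout of kinase activity, taken 1 h post-dosing in a cell-free format with recombinant protein. Primary screen at 25 uM in duplicate; hits (e.g. 30% inhibition) retested in concentration series topping at 50 uM.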"}, "[3]": {"tested_on": "rat CYP2B1, gene 24300", "assay": "NVS_ADME_rCYP2B1: NovaScreen (NVS) CYP450-related Enzyme Activity (ADME) Assay for rat CYP2B1 (AID 2283117)", "how_it_was_run": "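Cell-free fluorescence enzyme assay, recombinant rat CYP2B1, 0.75 h after dosing. Single-concentration duplicates at 10 uM preceded concentration series (max 20 uM) for actives; acetonitrile as negative-control baseline.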"}, "[4]": {"biological_target": "human Dual Specificity Protein Phosphatase 3 (DUSP3), DUSP3 (gene 1845) (UniProt P51452)", "assay": "NVS_ENZ_hDUSP3: NovaScreen (NVS) Enzymatic Assay for human Dual Specificity Protein Phosphatase 3 (DUSP3) (AID 2283152)", "how_it_was_run": "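Cell-free fluorescence-intensity enzyme activity assay with recombinant protein and substrate; loss of signal fitted relative to DMSO baseline. Primary screen in duplicate at 25 uM, actives then run in concentration series; measured 0 h after dosing.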"}, "[5]": {"biological_target": "human Epidermal Growth Factor Receptor (EGFR), EGFR (gene 1956) (UniProt P00533)", "sequence (P00533 whole entry, looked up)": "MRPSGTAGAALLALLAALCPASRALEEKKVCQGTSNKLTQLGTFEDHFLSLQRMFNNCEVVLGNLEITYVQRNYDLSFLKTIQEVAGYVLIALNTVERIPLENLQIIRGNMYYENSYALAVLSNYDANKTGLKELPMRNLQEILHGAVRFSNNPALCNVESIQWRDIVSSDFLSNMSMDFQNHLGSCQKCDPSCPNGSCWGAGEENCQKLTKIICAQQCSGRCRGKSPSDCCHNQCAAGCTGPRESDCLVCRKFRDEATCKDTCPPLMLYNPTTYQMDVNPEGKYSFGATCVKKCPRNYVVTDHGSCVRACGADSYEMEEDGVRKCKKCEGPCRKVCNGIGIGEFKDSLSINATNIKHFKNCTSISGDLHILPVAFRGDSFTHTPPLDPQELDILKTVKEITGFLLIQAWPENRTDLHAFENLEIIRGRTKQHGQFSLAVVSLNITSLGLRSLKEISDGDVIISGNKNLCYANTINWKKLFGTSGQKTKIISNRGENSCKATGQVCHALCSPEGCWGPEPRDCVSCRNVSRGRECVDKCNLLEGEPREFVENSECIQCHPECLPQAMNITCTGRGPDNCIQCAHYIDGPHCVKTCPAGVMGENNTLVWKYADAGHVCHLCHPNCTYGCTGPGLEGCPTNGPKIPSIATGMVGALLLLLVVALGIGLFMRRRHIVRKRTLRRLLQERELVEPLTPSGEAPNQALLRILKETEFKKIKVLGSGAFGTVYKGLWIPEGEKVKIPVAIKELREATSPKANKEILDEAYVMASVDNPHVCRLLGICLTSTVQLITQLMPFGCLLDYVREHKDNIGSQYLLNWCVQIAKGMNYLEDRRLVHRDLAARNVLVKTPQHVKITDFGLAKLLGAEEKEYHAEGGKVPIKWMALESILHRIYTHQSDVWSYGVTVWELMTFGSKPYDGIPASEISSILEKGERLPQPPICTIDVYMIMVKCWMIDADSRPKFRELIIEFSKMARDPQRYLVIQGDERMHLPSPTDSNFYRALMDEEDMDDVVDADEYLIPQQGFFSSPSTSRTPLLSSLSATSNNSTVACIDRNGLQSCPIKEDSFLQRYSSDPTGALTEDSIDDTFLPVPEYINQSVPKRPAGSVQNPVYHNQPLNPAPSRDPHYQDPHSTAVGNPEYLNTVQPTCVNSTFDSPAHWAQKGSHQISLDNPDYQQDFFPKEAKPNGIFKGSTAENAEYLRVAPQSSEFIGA", "assay": "NVS_ENZ_hEGFR: NovaScreen (NVS) Enzymatic Assay for human Epidermal Growth Factor Receptor (EGFR) (AID 2283151)", "how_it_was_run": "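Cell-free kinase assay, fluorescence plus electrophoretic mobility shift separating substrate and product, read 1 hour after dosing; loss of signal vs DMSO. Duplicate screen at 25 uM, then concentration-response to 50 uM.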"}, "[6]": {"biological_target": "human Caspase 5 (CASP5), CASP5 (gene 838) (UniProt P51878)", "sequence (P51878 whole entry, looked up)": "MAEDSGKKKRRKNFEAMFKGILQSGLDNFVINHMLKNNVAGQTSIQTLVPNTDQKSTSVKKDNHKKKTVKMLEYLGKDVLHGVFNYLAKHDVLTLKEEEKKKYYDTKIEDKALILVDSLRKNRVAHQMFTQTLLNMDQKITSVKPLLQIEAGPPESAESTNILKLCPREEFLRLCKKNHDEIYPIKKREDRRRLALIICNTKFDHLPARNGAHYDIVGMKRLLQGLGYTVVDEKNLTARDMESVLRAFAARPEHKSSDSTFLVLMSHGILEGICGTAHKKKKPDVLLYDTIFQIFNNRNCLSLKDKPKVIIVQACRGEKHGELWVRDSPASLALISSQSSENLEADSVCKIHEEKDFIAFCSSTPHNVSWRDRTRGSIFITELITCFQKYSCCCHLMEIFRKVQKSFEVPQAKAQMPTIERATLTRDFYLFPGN", "assay": "NVS_ENZ_hCASP5: NovaScreen (NVS) Enzymatic Assay for human Caspase 5 (CASP5) (AID 2283137)", "how_it_was_run": "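Fluorescent substrate readout of CASP5 activity (loss-of-signal), measured 2 h post-dose. Protein expressed in E. coli. Primary screen duplicate at 25 uM; actives meeting threshold (e.g., 30% inhibition) rerun singleton, max 50 uM.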"}, "[7]": {"biological_target": "human Ephrin type-A Receptor 1 (EphA1), EPHA1 (gene 2041) (UniProt P21709)", "sequence (P21709 whole entry, looked up)": "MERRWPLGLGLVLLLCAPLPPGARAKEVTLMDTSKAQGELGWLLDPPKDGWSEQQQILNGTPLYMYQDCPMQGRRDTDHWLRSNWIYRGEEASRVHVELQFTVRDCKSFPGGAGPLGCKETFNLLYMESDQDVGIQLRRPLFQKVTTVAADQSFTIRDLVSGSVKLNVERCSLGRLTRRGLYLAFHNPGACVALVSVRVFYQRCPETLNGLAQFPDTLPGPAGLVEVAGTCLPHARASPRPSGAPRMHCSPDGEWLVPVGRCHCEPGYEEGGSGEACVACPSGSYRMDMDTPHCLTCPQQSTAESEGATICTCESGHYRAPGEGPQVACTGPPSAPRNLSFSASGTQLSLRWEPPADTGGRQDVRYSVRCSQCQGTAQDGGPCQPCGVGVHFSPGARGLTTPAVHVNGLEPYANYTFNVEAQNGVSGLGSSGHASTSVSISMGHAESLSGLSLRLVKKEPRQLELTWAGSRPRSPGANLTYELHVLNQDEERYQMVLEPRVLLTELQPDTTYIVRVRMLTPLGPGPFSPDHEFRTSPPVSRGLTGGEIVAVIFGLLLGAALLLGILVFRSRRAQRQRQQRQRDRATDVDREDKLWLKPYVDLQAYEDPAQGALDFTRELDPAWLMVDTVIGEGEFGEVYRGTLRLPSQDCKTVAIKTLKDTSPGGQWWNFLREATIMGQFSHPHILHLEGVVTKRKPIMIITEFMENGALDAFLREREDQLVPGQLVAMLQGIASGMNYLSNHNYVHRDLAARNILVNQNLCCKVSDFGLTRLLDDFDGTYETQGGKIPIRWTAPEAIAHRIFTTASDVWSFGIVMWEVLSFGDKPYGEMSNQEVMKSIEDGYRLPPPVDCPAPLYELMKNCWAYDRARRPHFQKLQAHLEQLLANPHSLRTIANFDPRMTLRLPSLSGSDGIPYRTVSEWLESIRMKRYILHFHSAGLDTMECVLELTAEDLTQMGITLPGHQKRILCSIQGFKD", "assay": "NVS_ENZ_hEphA1: NovaScreen (NVS) Enzymatic Assay for human Ephrin type-A Receptor 1 (EphA1) (AID 2283158)", "how_it_was_run": "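Biochemical kinase assay run cell-free; 1 h incubation; readout is fluorescence with mobility-shift separation of product. Concentration-response up to 50 uM for actives from a 25 uM screen.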"}, "[8]": {"biological_target": "human Aurora Kinase A - serine/threonine-protein Kinase 6 (AurA), AURKA (gene 6790) (UniProt O14965)", "sequence (O14965 whole entry, looked up)": "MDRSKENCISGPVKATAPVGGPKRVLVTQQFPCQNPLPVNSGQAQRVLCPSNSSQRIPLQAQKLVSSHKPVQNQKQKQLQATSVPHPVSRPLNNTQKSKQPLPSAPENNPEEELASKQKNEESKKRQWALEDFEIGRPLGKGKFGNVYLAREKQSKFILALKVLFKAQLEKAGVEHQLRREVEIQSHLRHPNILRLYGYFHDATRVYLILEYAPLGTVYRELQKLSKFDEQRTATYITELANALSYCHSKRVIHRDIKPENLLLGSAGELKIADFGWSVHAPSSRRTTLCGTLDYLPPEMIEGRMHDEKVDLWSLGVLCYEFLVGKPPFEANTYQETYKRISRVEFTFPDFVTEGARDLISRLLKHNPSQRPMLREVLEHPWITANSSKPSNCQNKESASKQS", "assay": "NVS_ENZ_hAurA: NovaScreen (NVS) Enzymatic Assay for human Aurora Kinase A - serine/threonine-protein Kinase 6 (AurA) (AID 2283142)", "how_it_was_run": "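Recombinant human AurA activity read by fluorescence after mobility-shift separation of product from substrate; 1 hour incubation. Chemicals first run in duplicate at 25 uM, then concentration series to 50 uM if over threshold; fitted relative to DMSO.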"}, "[9]": {"biological_target": "CDK2 (gene 1017) (UniProt P24941)", "assay": "NVS_ENZ_hCDK2: NovaScreen (NVS) Enzymatic Assay for human Cyclin-Cependent Kinase 2 (CDK2) (AID 2283144)", "how_it_was_run": "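Compounds screened in duplicate at 25 uM, then in singleton concentration-response to a maximum of 50 uM, against recombinant CDK2; kinase activity read 1 hr after dosing by fluorescence with mobility-shift separation of substrate and product.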"}, "[10]": {"biological_target": "human Colony Stimulating Factor 1 Receptor (CSF1R), CSF1R (gene 1436) (UniProt P07333)", "assay": "NVS_ENZ_hCSF1R: NovaScreen (NVS) Enzymatic Assay for human Colony Stimulating Factor 1 Receptor (CSF1R) (AID 2283150)", "how_it_was_run": "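Compounds screened in duplicate at 25 uM, then concentration-response (top 50 uM) for those passing threshold such as 30% inhibition; recombinant CSF1R activity measured 1 h post-dosing via fluorescent substrate/product mobility-shift separation, loss of signal versus DMSO.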"}, "[11]": {"biological_target": "human Beta-secretase (BACE), BACE1 (gene 23621) (UniProt P56817)", "sequence (P56817 whole entry, looked up)": "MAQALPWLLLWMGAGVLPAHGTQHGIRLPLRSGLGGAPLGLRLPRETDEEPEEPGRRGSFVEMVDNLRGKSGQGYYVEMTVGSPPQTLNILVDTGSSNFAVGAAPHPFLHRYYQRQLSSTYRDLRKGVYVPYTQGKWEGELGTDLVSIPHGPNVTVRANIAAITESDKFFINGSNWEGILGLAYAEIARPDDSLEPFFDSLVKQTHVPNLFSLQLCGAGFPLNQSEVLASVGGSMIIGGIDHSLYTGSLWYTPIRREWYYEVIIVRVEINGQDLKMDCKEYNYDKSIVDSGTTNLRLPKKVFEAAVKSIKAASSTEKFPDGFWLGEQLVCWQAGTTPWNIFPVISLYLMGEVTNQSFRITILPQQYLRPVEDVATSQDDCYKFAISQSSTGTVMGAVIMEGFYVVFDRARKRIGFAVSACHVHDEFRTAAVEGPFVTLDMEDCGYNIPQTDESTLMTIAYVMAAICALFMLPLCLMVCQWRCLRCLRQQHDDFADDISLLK", "assay": "NVS_ENZ_hBACE: NovaScreen (NVS) Enzymatic Assay for human Beta-secretase (BACE) (AID 2283140);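 further: hits are inhibitors that reduce fluorescent substrate signal versus DMSO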", "how_it_was_run": "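SF9-expressed enzyme, cell-free; fluorescent substrate readout after 1 h. Screened at 25 uM single concentration, duplicate; hits retested in concentration series. Activity relative to DMSO baseline, loss-of-signal.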"}, "[12]": {"biological_target": "human Casein Kinase 1-delta (CK1D), CSNK1D (gene 1453) (UniProt P48730)", "sequence (P48730 whole entry, looked up)": "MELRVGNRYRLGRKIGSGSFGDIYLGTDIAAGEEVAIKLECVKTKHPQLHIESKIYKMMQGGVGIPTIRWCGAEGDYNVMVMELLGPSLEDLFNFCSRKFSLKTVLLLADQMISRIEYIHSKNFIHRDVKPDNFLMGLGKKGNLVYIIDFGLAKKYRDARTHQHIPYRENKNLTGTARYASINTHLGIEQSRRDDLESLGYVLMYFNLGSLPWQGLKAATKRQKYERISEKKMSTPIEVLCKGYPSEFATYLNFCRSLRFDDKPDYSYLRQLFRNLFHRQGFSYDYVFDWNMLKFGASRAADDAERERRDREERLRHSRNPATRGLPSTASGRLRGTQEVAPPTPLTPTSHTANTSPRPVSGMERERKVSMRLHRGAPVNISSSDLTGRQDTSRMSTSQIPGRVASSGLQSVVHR", "assay": "NVS_ENZ_hCK1D: NovaScreen (NVS) Enzymatic Assay for human Casein Kinase 1-delta (CK1D) (AID 2283148)", "how_it_was_run": "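Recombinant human CK1-delta, cell-free; fluorescent substrate with electrophoretic mobility-shift separation of product, read 1 h after dosing. Single 25 uM duplicate screen, then concentration-response up to 50 uM; loss of signal vs DMSO.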"}},
  "note": "Results filed as inconclusive are left out. Active and inactive are the calls of the source. How the source made its calls: active means hit-call score of the fitted dose curve at least 0.9, where 1 is the maximum; inconclusive means response in the unintended direction; inactive means score below 0.9.",
  "data": [
    {"smiles": "CCOP(=S)(OCC)SCSCC", "values": [
      {"measurement": "outcome", "setting": "[1]", "value": "inactive"},
      {"measurement": "outcome", "setting": "[2]", "value": "inactive"}
    ]},
    {"smiles": "O=c1ssc(Cl)c1Cl", "values": [
      {"measurement": "outcome", "setting": "[3]", "value": "inactive"},
      {"measurement": "AC50", "setting": "[4]", "value": "6.98 µM (active)"}
    ]},
    {"smiles": "ClC1=C(Cl)C2(Cl)C3C(Cl)C(Cl)CC3C1(Cl)C2(Cl)Cl", "note": "(stereo not drawn)", "values": [
      {"measurement": "outcome", "setting": "[5]", "value": "inactive"}
    ]},
    {"smiles": "Cc1ccc2c(c1N)C(=O)c1ccccc1C2=O", "values": [
      {"measurement": "AC50", "setting": "[6]", "value": "6.72 µM (active)"},
      {"measurement": "AC50", "setting": "[7]", "value": "19.2 µM (active)"}
    ]},
    {"smiles": "CC(C)(C)OOC(C)(C)C", "values": [
      {"measurement": "outcome", "setting": "[2]", "value": "inactive"},
      {"measurement": "outcome", "setting": "[8]", "value": "inactive"},
      {"measurement": "outcome", "setting": "[9]", "value": "inactive"},
      {"measurement": "outcome", "setting": "[10]", "value": "inactive"},
      {"measurement": "outcome", "setting": "[5]", "value": "inactive"},
      {"measurement": "outcome", "setting": "[7]", "value": "inactive"}
    ]},
    {"smiles": "NNC(N)=S", "values": [
      {"measurement": "outcome", "setting": "[11]", "value": "inactive"}
    ]},
    {"smiles": "CC(Cl)(Cl)C(=O)O", "values": [
      {"measurement": "outcome", "setting": "[1]", "value": "inactive"},
      {"measurement": "outcome", "setting": "[7]", "value": "inactive"}
    ]},
    {"smiles": "CCOS(=O)(=O)OCC", "values": [
      {"measurement": "outcome", "setting": "[12]", "value": "inactive"}
    ]},
    {"smiles": "O=P(OCC(Br)CBr)(OCC(Br)CBr)OCC(Br)CBr", "note": "(stereo not drawn)", "values": [
      {"measurement": "AC50", "setting": "[11]", "value": "14.3 µM (active)"}
    ]}
  ]
}
